# Data as given in the supplement of paper PMC12282887.
# ± gives the standard deviation of the averaged measurements.
# Tests used:
# Experiment in all cases: promoter activity interaction Z-score (Lux/OD deviation from empty-vector control); higher = stronger promoter induction by the compound
# [1] = system: E. coli BW25113 acrABp lux reporter
# How it was run: (§1)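 E. coli BW25113 (wild type or marA, soxS or rob deletion) carrying low-copy luxCDABE promoter reporters grew in 40 µl LB Lennox in 384-well plates at 37°C. Each compound was tested at four 1:2 dilutions in biological duplicates. OD600 and luminescence were read every 30 min for 12 h. Areas were taken over 0–8 h (wild type) or 1–9 h (mutants), and wells below 10% of median growth area were removed. The score is the Z-transformed residual of growth-normalised luminescence fitted against the empty-vector control.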
# [2] = system: E. coli BW25113 marRABp lux reporter
# How it was run: as §1
# [3] = system: E. coli BW25113 micFp lux reporter
# How it was run: as §1
# [4] = system: E. coli BW25113 ompFp lux reporter
# How it was run: as §1
# [5] = system: E. coli BW25113 robp lux reporter
# How it was run: as §1
# [6] = system: E. coli BW25113 soxSp lux reporter
# How it was run: as §1
# [7] = system: E. coli BW25113 tolCp lux reporter
# How it was run: as §1
# [8] = 23 µg/ml, genetic background: wild type
# [9] = 23 µg/ml, genetic background: ΔmarA
# [10] = 23 µg/ml, genetic background: Δrob
# [11] = 23 µg/ml, genetic background: ΔsoxS
# [12] = 46 µg/ml, genetic background: wild type
# [13] = 46 µg/ml, genetic background: ΔmarA
# [14] = 46 µg/ml, genetic background: Δrob
# [15] = 46 µg/ml, genetic background: ΔsoxS
# [16] = 92.1 µg/ml, genetic background: wild type
# [17] = 92.1 µg/ml, genetic background: ΔmarA
# [18] = 92.1 µg/ml, genetic background: Δrob
# [19] = 92.1 µg/ml, genetic background: ΔsoxS
# [20] = 184.2 µg/ml, genetic background: wild type
# [21] = 184.2 µg/ml, genetic background: ΔmarA
# [22] = 184.2 µg/ml, genetic background: Δrob
# [23] = 184.2 µg/ml, genetic background: ΔsoxS
compound,measurement,setting,value
COc1cc(/C=C/C(=O)CC(=O)/C=C/c2ccc(O)c(OC)c2)ccc1O [Curcumin],promoter activity interaction Z-score,[1]; [8],-0.214 ± 0.21
same,promoter activity interaction Z-score,[1]; [9],1.82 ± 1
same,promoter activity interaction Z-score,[1]; [10],0.162 ± 0.49
same,promoter activity interaction Z-score,[1]; [11],0.139 ± 0.18
same,promoter activity interaction Z-score,[1]; [12],0.341 ± 0.83
same,promoter activity interaction Z-score,[1]; [13],1.2 ± 0.066
same,promoter activity interaction Z-score,[1]; [14],0.14 ± 0.34
same,promoter activity interaction Z-score,[1]; [15],0.0402 ± 0.48
same,promoter activity interaction Z-score,[1]; [16],0.529 ± 0.2
same,promoter activity interaction Z-score,[1]; [17],1.08 ± 0.031
same,promoter activity interaction Z-score,[1]; [18],0.869 ± 0.75
same,promoter activity interaction Z-score,[1]; [19],0.0855 ± 0.34
same,promoter activity interaction Z-score,[1]; [20],0.33 ± 0.052
same,promoter activity interaction Z-score,[1]; [21],1.06 ± 1.1
same,promoter activity interaction Z-score,[1]; [22],1.36 ± 1.6
same,promoter activity interaction Z-score,[1]; [23],0.0296 ± 0.41
same,promoter activity interaction Z-score,[2]; [8],0.0587 ± 1
same,promoter activity interaction Z-score,[2]; [9],0.238 ± 0.1
same,promoter activity interaction Z-score,[2]; [10],0.099 ± 0.28
same,promoter activity interaction Z-score,[2]; [11],0.112 ± 0.41
same,promoter activity interaction Z-score,[2]; [12],-0.237 ± 0.12
same,promoter activity interaction Z-score,[2]; [13],0.377 ± 0.29
same,promoter activity interaction Z-score,[2]; [14],-0.00179 ± 0.26
same,promoter activity interaction Z-score,[2]; [15],-0.0875 ± 0.19
same,promoter activity interaction Z-score,[2]; [16],0.812 ± 0.01
same,promoter activity interaction Z-score,[2]; [17],1.05 ± 0.41
same,promoter activity interaction Z-score,[2]; [18],0.00921 ± 0.51
same,promoter activity interaction Z-score,[2]; [19],-0.225 ± 0.28
same,promoter activity interaction Z-score,[2]; [20],0.402 ± 1
same,promoter activity interaction Z-score,[2]; [21],-0.341 ± 0.046
same,promoter activity interaction Z-score,[2]; [22],0.198 ± 0.15
same,promoter activity interaction Z-score,[2]; [23],-0.312 ± 0.3
same,promoter activity interaction Z-score,[3]; [8],-0.542 ± 0.23
same,promoter activity interaction Z-score,[3]; [9],0.217 ± 0.034
same,promoter activity interaction Z-score,[3]; [10],-0.24 ± 0.022
same,promoter activity interaction Z-score,[3]; [11],-0.0851 ± 0.53
same,promoter activity interaction Z-score,[3]; [12],-0.984 ± 0.24
same,promoter activity interaction Z-score,[3]; [13],0.275 ± 0.043
same,promoter activity interaction Z-score,[3]; [14],-0.0884 ± 0.0078
same,promoter activity interaction Z-score,[3]; [15],0.00161 ± 0.34
same,promoter activity interaction Z-score,[3]; [16],-0.158 ± 0.37
same,promoter activity interaction Z-score,[3]; [17],0.257 ± 0.096
same,promoter activity interaction Z-score,[3]; [18],-0.122 ± 0.094
same,promoter activity interaction Z-score,[3]; [19],-0.241 ± 0.17
same,promoter activity interaction Z-score,[3]; [20],-0.608 ± 0.096
same,promoter activity interaction Z-score,[3]; [21],0.122 ± 0.096
same,promoter activity interaction Z-score,[3]; [22],-0.251 ± 0.11
same,promoter activity interaction Z-score,[3]; [23],0.0295 ± 0.21
same,promoter activity interaction Z-score,[4]; [8],-0.638 ± 0.26
same,promoter activity interaction Z-score,[4]; [9],0.332 ± 0.5
same,promoter activity interaction Z-score,[4]; [10],0.137 ± 1.3
same,promoter activity interaction Z-score,[4]; [11],-0.824 ± 0.29
same,promoter activity interaction Z-score,[4]; [12],-0.568 ± 0.12
same,promoter activity interaction Z-score,[4]; [13],0.31 ± 0.57
same,promoter activity interaction Z-score,[4]; [14],0.208 ± 0.91
same,promoter activity interaction Z-score,[4]; [15],-0.0625 ± 1.2
same,promoter activity interaction Z-score,[4]; [16],-0.201 ± 0.71
same,promoter activity interaction Z-score,[4]; [17],-0.362 ± 0.33
same,promoter activity interaction Z-score,[4]; [18],0.836 ± 0.9
same,promoter activity interaction Z-score,[4]; [19],-0.27 ± 0.58
same,promoter activity interaction Z-score,[4]; [20],-0.368 ± 0.11
same,promoter activity interaction Z-score,[4]; [21],-0.675 ± 0.88
same,promoter activity interaction Z-score,[4]; [22],-0.647 ± 0.46
same,promoter activity interaction Z-score,[4]; [23],-0.351 ± 0.82
same,promoter activity interaction Z-score,[5]; [8],0.788 ± 0.71
same,promoter activity interaction Z-score,[5]; [9],1.07 ± 0.14
same,promoter activity interaction Z-score,[5]; [10],0.0477 ± 0.46
same,promoter activity interaction Z-score,[5]; [11],0.332 ± 0.6
same,promoter activity interaction Z-score,[5]; [12],0.38 ± 0.33
same,promoter activity interaction Z-score,[5]; [13],1.13 ± 0.87
same,promoter activity interaction Z-score,[5]; [14],0.606 ± 0.79
same,promoter activity interaction Z-score,[5]; [15],0.859 ± 0.5
same,promoter activity interaction Z-score,[5]; [16],0.913 ± 0.078
same,promoter activity interaction Z-score,[5]; [17],0.411 ± 0.0043
same,promoter activity interaction Z-score,[5]; [18],0.829 ± 1.5
same,promoter activity interaction Z-score,[5]; [19],-0.797 ± 0.19
same,promoter activity interaction Z-score,[5]; [20],-0.161 ± 0.49
same,promoter activity interaction Z-score,[5]; [21],0.0014 ± 0.21
same,promoter activity interaction Z-score,[5]; [22],0.959 ± 1.3
same,promoter activity interaction Z-score,[5]; [23],0.501 ± 0.48
same,promoter activity interaction Z-score,[6]; [8],-0.156 ± 0.019
same,promoter activity interaction Z-score,[6]; [9],0.209 ± 0.098
same,promoter activity interaction Z-score,[6]; [10],-0.0921 ± 0.039
same,promoter activity interaction Z-score,[6]; [11],0.264 ± 0.5
same,promoter activity interaction Z-score,[6]; [12],-0.559 ± 0.02
same,promoter activity interaction Z-score,[6]; [13],0.12 ± 0.11
same,promoter activity interaction Z-score,[6]; [14],-0.0695 ± 0.0052
same,promoter activity interaction Z-score,[6]; [15],0.244 ± 0.33
same,promoter activity interaction Z-score,[6]; [16],-0.204 ± 0.11
same,promoter activity interaction Z-score,[6]; [17],-0.148 ± 0.051
same,promoter activity interaction Z-score,[6]; [18],-0.206 ± 0.015
same,promoter activity interaction Z-score,[6]; [19],-0.186 ± 0.41
same,promoter activity interaction Z-score,[6]; [20],-0.42 ± 0.036
same,promoter activity interaction Z-score,[6]; [21],-0.399 ± 0.12
same,promoter activity interaction Z-score,[6]; [22],-0.341 ± 0.14
same,promoter activity interaction Z-score,[6]; [23],-0.153 ± 0.15
same,promoter activity interaction Z-score,[7]; [8],-0.731 ± 0.53
same,promoter activity interaction Z-score,[7]; [9],-0.0769 ± 0.49
same,promoter activity interaction Z-score,[7]; [10],-0.819 ± 0.47
same,promoter activity interaction Z-score,[7]; [11],0.356 ± 0.35
same,promoter activity interaction Z-score,[7]; [12],-0.815 ± 0.45
same,promoter activity interaction Z-score,[7]; [13],0.181 ± 0.66
same,promoter activity interaction Z-score,[7]; [14],-0.0696 ± 0.8
same,promoter activity interaction Z-score,[7]; [15],-0.467 ± 0.52
same,promoter activity interaction Z-score,[7]; [16],-0.469 ± 0.65
same,promoter activity interaction Z-score,[7]; [17],0.826 ± 0.17
same,promoter activity interaction Z-score,[7]; [18],-0.739 ± 0.063
same,promoter activity interaction Z-score,[7]; [19],0.259 ± 0.43
same,promoter activity interaction Z-score,[7]; [20],-0.549 ± 0.6
same,promoter activity interaction Z-score,[7]; [21],-0.037 ± 0.23
same,promoter activity interaction Z-score,[7]; [22],-0.376 ± 0.11
same,promoter activity interaction Z-score,[7]; [23],0.000633 ± 0.47
